This note sets out measurements from PubChem BioAssay (Tox21).

Experiment [1] in a line: qHTS assay to identify small molecule agonists of the sonic hedgehog signaling (Shh) pathway (AID 1259368). Also: nearly all actives have a fitted effect of over 15% in size. Also: potency is read from the fitted curve at half-maximal effect. The method, boiled down: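 Cells of a mouse NIH/3T3 clone stably expressing luciferase under the Gli1 transcriptional response element are exposed to test chemicals for 24 hr at 37 C. Pathway activation is detected as a rise in luminescence.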
In general terms: qHTS replaces the single test concentration by a dilution series.

Experiment [2] is described as follows: qHTS assay to identify small molecule antagonists of the sonic hedgehog signaling (Shh) pathway (AID 1259369). Also: nearly all actives have a fitted effect of over 45% in size. Also: potency is read from the fitted curve at half-maximal effect. The essentials: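 Cells are plated and held 4hr at 37 C, compounds (DMSO) are pinned in, conditioned medium is added to stimulate the pathway, and after 24hr luciferase reagent is added for 30min before luminescence is read.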
The nature of experiment [3]: qHTS assay to identify small molecule agonists of the androgen receptor (AR) signaling pathway in the presence of an antagonist - cell viability counter screen (AID 1259379; active = well fitted curve in the direction sought with a large enough effect in the repeat runs; an effect the other way counts as inactive or inconclusive;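 also: MDA-kb2 human breast cancer cells carrying an MMTV luciferase reporter; series mostly up to about 92 µM; nearly all actives have a fitted effect of over 25% in size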). The essentials: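 Cytotoxicity is assessed by CellTiter-Fluor in MDA-kb2 cells carrying an MMTV-driven luciferase reporter. Cells receive 3.0uM nilutamide plus compounds at 15 concentrations and incubate 16 hr at 37C without CO2 before fluorescence reading.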

Experiment [4] can be described thus: qHTS assay to identify small molecule agonists of the estrogen receptor beta (ER-beta) signaling pathway - cell viability counter screen (AID 1259380; active = well fitted curve in the direction sought with a large enough effect in the repeat runs; an effect the other way counts as inactive or inconclusive; also: nearly all actives have a fitted effect of over 30% in size). The essentials:
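Cytotoxicity is measured in parallel with the reporter screen: after 16 hr compound exposure at 37C and a 2 hr LiveBLAzer step, CellTiter-Glo is added to the same ER-beta-UAS-bla HEK293T wells and luminescence read after 30 min.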

The target in experiment [5] is Androgen receptor (Homo sapiens) (UniProt P10275). In words: qHTS assay to identify small molecule agonists of the androgen receptor (AR) signaling pathway in the presence of an antagonist (AID 1259381). Also: nearly all actives have a fitted effect of over 15% in size. The method, boiled down: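 Agonist-mode confirmation screen: human MDA-kb2 cells stably expressing luciferase under an MMTV promoter bearing AR and GR response elements, co-treated with 3.0uM nilutamide (final). Luminescence measured after 16hr compound incubation.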

Experiment [6] can be described thus: qHTS assay to identify small molecule antagonists of the estrogen receptor beta (ER-beta) signaling pathway - cell viability counter screen (AID 1259382; active = well fitted curve in the direction sought with a large enough effect in the repeat runs; an effect the other way counts as inactive or inconclusive; also: series mostly up to about 92 µM; nearly all actives have a fitted effect of over 55% in size). The method, boiled down:
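Cytotoxicity counter screen multiplexed with the beta-lactamase antagonist assay: GripTite HEK293T ER-beta-bla cells were treated 16 hr with test chemicals in the presence of 1nM 17-beta-estradiol, and viability was measured by CellTiter-Glo.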

Experiment [7] has as its target Estrogen receptor (Homo sapiens) (UniProt P03372). In words: qHTS assay to identify small molecule agonists of the estrogen receptor alpha (ER-alpha) signaling pathway in the presence of an antagonist (AID 1259383). Also: top concentration of the series differs between compounds; nearly all actives have a fitted effect of over 15% in size. The essentials:
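Agonist-mode confirmation in the presence of the ER antagonist ICI-182,780 at 10.0nM final. Breast-derived VM7Luc4E2 reporter cells were exposed to compounds for 22hr, and ERE-driven luciferase was quantified by luminescence.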

A short description of experiment [8]: qHTS assay to identify small molecule agonists or antagonists of the thyroid stimulating hormone receptor (TSHR) signaling pathway - wild type cell line counter screen (AID 1259384). The essentials:
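Wild-type HEK293 cells were plated 18 h at 37 C/5% CO2, pin-dosed with compound plus Ro20-1724 medium, held 30 min at room temperature, then given cAMP-d2 and anti-cAMP-cryptate; fluorescence was read after 1 h. Fifteen concentrations, triplicate.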

In experiment [9] the target is Thyrotropin receptor (Homo sapiens) (UniProt P16473). In words: qHTS assay to identify small molecule antagonists of the thyroid stimulating hormone receptor (TSHR) signaling pathway (AID 1259385). Also: nearly all actives have a fitted effect of over 20% in size. The method, boiled down: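 TSHR-HEK293 cells were plated and held 18 h at 37C/5% CO2, then given compound plus Ro20-1724 and stimulated with TSH at 1.5 ng/mL final. After 30 min at room temperature, cAMP was detected with cAMP-d2/anti-cAMP-cryptate (1 h) by fluorescence.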

Experiment [10] has as its target Progesterone receptor (Homo sapiens) (UniProt P06401). Briefly: qHTS assay to identify small molecule antagonists of the progesterone receptor (PR) signaling pathway (AID 1346795; active = well fitted inhibition curve with a large enough effect in the signal ratio in the repeat runs, not every such curve was filed as active; the % refers to the signal ratio). The method, boiled down: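 After 6 hr plating at 37C in 2% stripped-serum medium, PR-UAS-bla HEK293T cells got compounds, then 1 nM R5020. Sixteen hours later, LiveBLAzer substrate was applied for 2 hr at room temperature and fluorescence was recorded.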

Experiment [11] in a line: qHTS assay to identify small molecule antagonists of the progesterone receptor (PR) signaling pathway - cell viability counter screen (AID 1346798; active = well fitted curve in the direction sought with a large enough effect in the repeat runs; an effect the other way counts as inactive or inconclusive; also: series mostly up to about 92 µM; nearly all actives have a fitted effect of over 50% in size). The method, boiled down:
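Viability was determined by ATP-based luminescence (CellTiter-Glo) in PR-UAS-bla HEK293T cells cultured in 2% charcoal-stripped serum and incubated 16 hr with compounds under R5020 stimulation.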

The nature of experiment [12]: qHTS assay to identify small molecule agonists of the progesterone receptor (PR) signaling pathway - cell viability counter screen (AID 1346799). Also: nearly all actives have a fitted effect of over 45% in size. The method, boiled down:
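Viability was scored by ATP luminescence (CellTiter-Glo, 30 min, room temperature) in the same wells used for the reporter readout, after 16 hr compound exposure of PR-UAS-bla HEK293T cells.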

The nature of experiment [13]: qHTS assay to identify small molecule antagonists of the TGF-beta/Smad signaling pathway - cell viability counter screen (AID 1346824; active = well fitted curve in the direction sought with a large enough effect in the repeat runs; an effect the other way counts as inactive or inconclusive; also: nearly all actives have a fitted effect of over 50% in size). The method, boiled down:
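SBE-bla HEK 293T cells were plated overnight at 37 C, then given compounds in DMSO plus TGF-beta1 (added as 0.25 ng/mL solution) for 5 hr. After the bla read, CellTiter-Glo was added to the same wells and luminescence read after 30 min at room temperature.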

Experiment [14] is described as follows: qHTS assay to identify small molecule agonists of the TGF-beta/Smad signaling pathway - cell viability counter screen (AID 1346829; active = well fitted curve in the direction sought with a large enough effect in the repeat runs; an effect the other way counts as inactive or inconclusive; also: top concentration of the series differs between compounds; nearly all actives have a fitted effect of over 45% in size). The method, boiled down:
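In parallel with the Smad reporter read, viability of HEK 293T cells stably carrying SBE-bla is quantified by ATP luminescence following 5 hr compound treatment.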

In experiment [15] the target is Thyrotropin-releasing hormone receptor (Homo sapiens) (UniProt P34981). Briefly: qHTS assay to identify small molecule antagonists of the thyrotropin-releasing hormone receptor (TRHR) signaling pathway (AID 1346877; active = well fitted inhibition curve with a large enough effect in the repeat runs, not every such curve was filed as active; also: series mostly up to about 51 µM). The method, boiled down:
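Antagonism is measured as suppression of the calcium response to 1 nM TRH in TRHR-HEK293 cells that have been dye-loaded for 2 h at 37 °C after overnight plating. Each compound is tested at 15 concentrations in triplicate.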

The target in experiment [16] is Estrogen receptor beta (Homo sapiens) (UniProt Q92731). In words: qHTS assay to identify small molecule antagonists of the estrogen receptor beta (ER-beta) signaling pathway (AID 1259378; active = well fitted inhibition curve with a large enough effect in the signal ratio in the repeat runs, not every such curve was filed as active; the % refers to the signal ratio). The essentials:
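ER-beta-UAS-bla HEK293T (GripTite) cells in 2% charcoal-stripped FBS medium were preincubated 6 hr at 37C, dosed with compound, then stimulated with 1 nM E2 (final) for 16 hr; beta-lactamase reporter read by B/G FRET fluorescence after 2 hr substrate loading.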

A short description of experiment [17]: qHTS assay to identify small molecule agonists of the estrogen receptor alpha (ER-alpha) signaling pathway in the presence of an antagonist - cell viability counter screen (AID 1259386; active = well fitted curve in the direction sought with a large enough effect in the repeat runs; an effect the other way counts as inactive or inconclusive;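 also: series mostly up to about 92 µM; cells exposed to compounds for 22 h at 37 °C before the viability read; nearly all actives have a fitted effect of over 30% in size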). The method, boiled down:
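Cytotoxicity was measured in parallel with the ERE-luciferase agonist screen, in the same wells. The cells were VM7Luc4E2, which endogenously express ER-alpha, and treatment was with compounds plus 10.0nM ICI-182,780 for 22hr.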

Experiment [18] concerns the target Progesterone receptor (Homo sapiens) (UniProt P06401). Briefly: qHTS assay to identify small molecule agonists of the progesterone receptor (PR) signaling pathway (AID 1346784). Also: nearly all actives have a fitted effect of over 30% in size. The method, boiled down: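 The screen uses PR-UAS-bla HEK 293T cells in charcoal-stripped serum (2%). Compounds are applied for 16 hr at 37C after a 6 hr pre-incubation, and reporter activity is detected with a FRET beta-lactamase substrate after 2 hr at room temperature.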

The nature of experiment [19]: qHTS assay to identify small molecule agonists of the TGF-beta/Smad signaling pathway (AID 1346859; active = well fitted activation curve with a large enough effect in the signal ratio in the repeat runs, not every such curve was filed as active; the % refers to the signal ratio; also: series mostly up to about 77 µM). The essentials: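 Dual-wavelength fluorescence (460/530 nm emission) quantified beta-lactamase expression under the Smad binding element in HEK 293T cells following 5 hr compound treatment at 37 C.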
The target of experiment [20] is Estrogen receptor beta (Homo sapiens) (UniProt Q92731). Briefly: qHTS assay to identify small molecule agonists of the estrogen receptor beta (ER-beta) signaling pathway (AID 1259377; active = well fitted activation curve with a large enough effect in the signal ratio in the repeat runs, not every such curve was filed as active; the % refers to the signal ratio). The essentials: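 Measured by fluorescence intensity from a B/G FRET beta-lactamase substrate (2 h, room temperature) in ER-beta-UAS-bla HEK293T cells treated with DMSO-dissolved compounds for 16 hr at 37C and 5% CO2.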

Unmarked numbers belong to inactive results. Records with an inconclusive call do not appear. Activity calls are given as the source filed them. Unless noted, calls follow the shape of the full dose curve.

Sequence of Androgen receptor (Homo sapiens) (P10275 whole entry, looked up): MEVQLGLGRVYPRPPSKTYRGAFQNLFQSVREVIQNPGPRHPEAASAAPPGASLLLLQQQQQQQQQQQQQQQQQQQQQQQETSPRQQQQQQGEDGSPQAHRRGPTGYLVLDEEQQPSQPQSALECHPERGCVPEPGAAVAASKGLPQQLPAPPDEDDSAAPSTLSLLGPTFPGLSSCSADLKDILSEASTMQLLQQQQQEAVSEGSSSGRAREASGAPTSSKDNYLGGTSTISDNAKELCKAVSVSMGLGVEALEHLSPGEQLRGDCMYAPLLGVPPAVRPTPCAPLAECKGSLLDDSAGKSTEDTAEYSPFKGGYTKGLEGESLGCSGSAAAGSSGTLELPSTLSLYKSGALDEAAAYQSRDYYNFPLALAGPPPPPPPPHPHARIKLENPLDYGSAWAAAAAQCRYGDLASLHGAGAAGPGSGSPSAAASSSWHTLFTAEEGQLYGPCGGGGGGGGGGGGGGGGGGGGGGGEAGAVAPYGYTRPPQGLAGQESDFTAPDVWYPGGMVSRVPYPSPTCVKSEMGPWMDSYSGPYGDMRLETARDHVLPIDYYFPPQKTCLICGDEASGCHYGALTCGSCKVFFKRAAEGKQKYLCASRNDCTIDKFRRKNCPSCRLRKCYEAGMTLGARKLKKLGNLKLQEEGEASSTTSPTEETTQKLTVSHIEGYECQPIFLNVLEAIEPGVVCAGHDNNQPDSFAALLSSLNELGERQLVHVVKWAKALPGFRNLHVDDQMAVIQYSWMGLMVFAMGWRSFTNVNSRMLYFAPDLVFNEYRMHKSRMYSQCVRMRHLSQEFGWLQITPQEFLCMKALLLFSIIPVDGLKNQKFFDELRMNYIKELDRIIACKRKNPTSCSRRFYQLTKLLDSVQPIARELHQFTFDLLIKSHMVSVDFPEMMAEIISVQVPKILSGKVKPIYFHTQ
Sequence of Thyrotropin-releasing hormone receptor (Homo sapiens) (P34981 whole entry, looked up): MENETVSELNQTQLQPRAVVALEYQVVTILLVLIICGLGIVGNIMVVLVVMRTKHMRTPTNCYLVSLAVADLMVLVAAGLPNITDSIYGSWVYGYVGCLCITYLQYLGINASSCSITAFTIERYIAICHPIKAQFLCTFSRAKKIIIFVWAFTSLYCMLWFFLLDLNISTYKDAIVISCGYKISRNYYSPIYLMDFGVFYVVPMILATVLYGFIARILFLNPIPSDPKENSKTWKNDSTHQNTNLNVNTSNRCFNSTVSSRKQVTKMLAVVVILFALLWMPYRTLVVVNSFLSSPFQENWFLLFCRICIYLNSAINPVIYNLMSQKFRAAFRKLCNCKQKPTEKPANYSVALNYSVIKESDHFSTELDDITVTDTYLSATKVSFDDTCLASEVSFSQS
Sequence of Thyrotropin receptor (Homo sapiens) (P16473 whole entry, looked up): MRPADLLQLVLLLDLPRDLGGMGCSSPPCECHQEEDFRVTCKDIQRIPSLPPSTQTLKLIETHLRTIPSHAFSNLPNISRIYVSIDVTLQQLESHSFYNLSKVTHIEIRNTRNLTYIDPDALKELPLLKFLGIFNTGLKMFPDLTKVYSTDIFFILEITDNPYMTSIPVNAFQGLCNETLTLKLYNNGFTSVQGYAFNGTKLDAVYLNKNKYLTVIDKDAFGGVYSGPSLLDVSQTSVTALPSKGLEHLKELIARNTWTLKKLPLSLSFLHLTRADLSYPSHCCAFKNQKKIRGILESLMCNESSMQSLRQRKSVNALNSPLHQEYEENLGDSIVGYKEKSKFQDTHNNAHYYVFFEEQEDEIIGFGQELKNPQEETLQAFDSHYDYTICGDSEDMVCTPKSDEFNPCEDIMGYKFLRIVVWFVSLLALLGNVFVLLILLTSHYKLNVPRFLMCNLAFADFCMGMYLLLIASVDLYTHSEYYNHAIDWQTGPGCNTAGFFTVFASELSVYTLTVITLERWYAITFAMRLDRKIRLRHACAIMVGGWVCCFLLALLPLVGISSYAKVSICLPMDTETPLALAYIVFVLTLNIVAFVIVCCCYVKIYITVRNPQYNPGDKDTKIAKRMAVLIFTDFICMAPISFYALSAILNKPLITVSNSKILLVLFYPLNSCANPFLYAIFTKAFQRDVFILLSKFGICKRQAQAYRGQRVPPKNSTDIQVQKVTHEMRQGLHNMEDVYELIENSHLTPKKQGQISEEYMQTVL
Sequence of Estrogen receptor (Homo sapiens) (P03372 whole entry, looked up): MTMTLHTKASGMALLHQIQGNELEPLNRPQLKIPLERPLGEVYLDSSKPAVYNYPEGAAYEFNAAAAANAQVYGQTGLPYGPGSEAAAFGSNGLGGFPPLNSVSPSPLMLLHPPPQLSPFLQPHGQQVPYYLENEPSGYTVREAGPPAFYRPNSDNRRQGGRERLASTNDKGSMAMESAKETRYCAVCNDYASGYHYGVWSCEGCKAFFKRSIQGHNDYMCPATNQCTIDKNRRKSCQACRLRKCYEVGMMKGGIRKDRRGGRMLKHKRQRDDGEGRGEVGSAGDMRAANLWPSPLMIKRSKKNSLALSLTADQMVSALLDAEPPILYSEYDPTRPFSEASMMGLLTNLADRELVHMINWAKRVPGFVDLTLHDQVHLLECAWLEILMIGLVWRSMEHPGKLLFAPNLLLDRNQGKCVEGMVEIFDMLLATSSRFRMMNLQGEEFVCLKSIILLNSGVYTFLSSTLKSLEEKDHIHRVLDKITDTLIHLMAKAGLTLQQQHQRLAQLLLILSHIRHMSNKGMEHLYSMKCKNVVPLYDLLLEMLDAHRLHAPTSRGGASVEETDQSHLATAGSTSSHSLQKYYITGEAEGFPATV
Sequence of Progesterone receptor (Homo sapiens) (P06401 whole entry, looked up): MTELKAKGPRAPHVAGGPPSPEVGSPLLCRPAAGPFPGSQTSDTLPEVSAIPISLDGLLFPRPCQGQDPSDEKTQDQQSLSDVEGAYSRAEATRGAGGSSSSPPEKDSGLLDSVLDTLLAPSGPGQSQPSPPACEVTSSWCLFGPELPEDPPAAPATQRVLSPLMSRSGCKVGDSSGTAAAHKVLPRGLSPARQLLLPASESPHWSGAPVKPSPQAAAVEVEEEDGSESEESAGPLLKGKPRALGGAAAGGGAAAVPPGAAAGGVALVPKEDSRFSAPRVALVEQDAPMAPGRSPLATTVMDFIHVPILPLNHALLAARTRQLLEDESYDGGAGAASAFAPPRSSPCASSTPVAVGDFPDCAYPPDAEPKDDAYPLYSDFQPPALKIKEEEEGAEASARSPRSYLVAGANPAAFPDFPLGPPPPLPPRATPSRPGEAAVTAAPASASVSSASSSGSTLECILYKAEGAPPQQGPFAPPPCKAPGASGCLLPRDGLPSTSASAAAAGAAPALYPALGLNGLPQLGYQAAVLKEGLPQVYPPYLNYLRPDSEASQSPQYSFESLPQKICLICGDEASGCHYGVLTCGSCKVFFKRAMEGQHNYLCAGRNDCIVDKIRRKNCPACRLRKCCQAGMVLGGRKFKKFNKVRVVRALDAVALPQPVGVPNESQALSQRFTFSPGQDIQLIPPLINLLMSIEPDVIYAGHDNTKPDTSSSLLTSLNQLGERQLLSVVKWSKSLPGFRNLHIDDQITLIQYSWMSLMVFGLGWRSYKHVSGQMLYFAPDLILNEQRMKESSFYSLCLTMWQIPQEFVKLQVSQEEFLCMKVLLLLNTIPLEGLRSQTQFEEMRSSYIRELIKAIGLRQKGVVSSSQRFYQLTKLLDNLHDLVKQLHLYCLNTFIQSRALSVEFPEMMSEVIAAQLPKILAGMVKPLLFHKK
Sequence of Estrogen receptor beta (Homo sapiens) (Q92731 whole entry, looked up): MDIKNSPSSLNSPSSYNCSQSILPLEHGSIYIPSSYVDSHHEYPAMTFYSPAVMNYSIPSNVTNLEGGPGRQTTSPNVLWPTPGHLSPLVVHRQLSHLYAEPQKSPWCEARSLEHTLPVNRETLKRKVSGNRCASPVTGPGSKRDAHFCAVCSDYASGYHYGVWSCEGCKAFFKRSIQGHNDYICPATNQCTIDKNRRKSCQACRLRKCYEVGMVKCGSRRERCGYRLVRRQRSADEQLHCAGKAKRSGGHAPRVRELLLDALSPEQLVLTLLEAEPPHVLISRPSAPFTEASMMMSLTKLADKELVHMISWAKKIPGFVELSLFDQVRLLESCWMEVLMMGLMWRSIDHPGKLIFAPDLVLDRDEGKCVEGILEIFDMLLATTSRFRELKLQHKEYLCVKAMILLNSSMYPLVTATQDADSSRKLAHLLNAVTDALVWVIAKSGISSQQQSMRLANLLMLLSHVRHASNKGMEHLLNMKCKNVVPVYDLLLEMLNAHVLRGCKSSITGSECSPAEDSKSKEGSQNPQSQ

On to `Cc1c(F)cc2c(=O)c(C(=O)O)cn3c2c1CCC3C` (stereo not drawn), for which the Potency entry in experiment [1], in experiment [2], in experiment [3], in experiment [4], in experiment [5] and in [6] was “inactive” each time. The Potency entry in [7], in experiment [9], in experiment [10], in [11] and in [12] was “inactive” each time. Besides, the molecule was classed as inactive in experiment [8], in [13], in [14] and in experiment [15].

Take `OC/C=C/c1ccccc1`: the Potency entry in [1], in experiment [2], in [16], in experiment [3], in experiment [18] and in experiment [10] was “inactive” throughout. The Potency entry in [11] and in [12] was “inactive” in each case. In addition, the outcome in [17], in [13], in experiment [14] and in [19] was inactive.

`CC(C)CCCC(C)NCCC(C)C` (stereo not drawn): the Potency result in [1], in [2], in experiment [16], in experiment [3], in experiment [4] and in experiment [5] was “inactive” throughout. The Potency result in experiment [7], in [9], in experiment [18], in [10], in experiment [11] and in experiment [12] was “inactive” each time. Moreover, the result in [8], in [17], in experiment [13], in [14], in experiment [19] and in [15] was inactive.

For the molecule `CC(=O)NC(Cc1ccccc1)C(=O)O` (stereo not drawn), the Potency entry in experiment [1], in experiment [2], in experiment [3], in experiment [4], in experiment [6] and in experiment [7] was “inactive” in each case. The Potency entry in [9], in experiment [18], in experiment [11] and in [12] was “inactive” each time. In addition, the molecule was called inactive in [8], in experiment [17], in experiment [13], in [14], in experiment [19] and in experiment [15].

On to `CC(C)[C@H](N)C(=O)OCCOCn1cnc2c(=O)[nH]c(N)nc21`, for which the Potency result in experiment [1], in [2], in [3], in [7], in [9] and in experiment [18] was “inactive” in each case. The Potency entry in experiment [10], in experiment [11] and in experiment [12] was “inactive” throughout. Also, the molecule was called inactive in [20], in experiment [8], in experiment [17], in [13], in experiment [19] and in experiment [15].

As for `COc1ccc(N=[N+]([O-])c2ccc(OC)cc2)cc1`, the Potency in [1] was 0.121 µM (active). For the same molecule, the Potency entry in [2], in [3], in experiment [6], in experiment [7], in experiment [9] and in experiment [10] was “inactive” in each case. The outcome in experiment [20], in experiment [8], in experiment [17], in [13], in experiment [19] and in experiment [15] was inactive.

Take `Cc1onc(-c2ccccc2)c1-c1ccc(S(N)(=O)=O)cc1`: the Potency entry in experiment [1], in experiment [3], in experiment [6], in experiment [9] and in experiment [18] was “inactive” throughout. Moreover, in [2], the Potency was 18.8 µM (active). The outcome in experiment [20], in experiment [8], in experiment [17], in experiment [13], in experiment [14] and in [19] was inactive. Moreover, the molecule was classed as inactive in [15].

`COC(=O)CCCCCCCCC(=O)OC`: the Potency entry in experiment [1], in experiment [2], in experiment [3], in experiment [4], in [6] and in [7] was “inactive” throughout. In addition, the Potency result in experiment [9], in experiment [18], in [10], in experiment [11] and in [12] was “inactive” in each case. Also, the molecule was classed as inactive in [8], in experiment [17], in [13], in [19] and in experiment [15].

As to `O=c1[nH]c(=O)n([C@H]2O[C@H](CO)[C@@H](O)[C@@H]2O)cc1/C=C\Br`, the Potency result in experiment [1], in experiment [2], in [3], in experiment [4], in experiment [5] and in [6] was “inactive” in each case. Further, the Potency entry in experiment [7], in experiment [18], in [10] and in experiment [12] was “inactive” in each case. Moreover, the result in [17], in experiment [13], in [14], in [19] and in experiment [15] was inactive.
